From PubChem BioAssay (NCI)
The panel holds about 79,000 compounds, 15% with a hit somewhere; the sample as a whole holds those more often. Calls of active or inactive are those of the source. Cut-off read from the data, not from the text of the source: active = growth inhibition above about 70%; inactive = the rest.

What was measured:
[1] = NCI Yeast Anticancer Drug Screen. Data for the rad50 strain (AID 155);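 note: 0% = growth of vehicle-only cultures of the same strain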; conditions: S. cerevisiae rad50 strain growth inhibition; at 50.0 µM; active compounds read high
How it was run: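 A DNA repair-deficient yeast mutant serves as the test organism; compound-induced growth inhibition is calculated against vehicle-treated cells.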

[2] = NCI Yeast Anticancer Drug Screen. Data for the mec2-1 strain (AID 157); conditions: S. cerevisiae mec2-1 strain, at 50.0 µM, active compounds read high
How it was run: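 Cells of the genetically defined mec2-1 yeast strain are incubated with test compound. Inhibition of growth is calculated against vehicle-treated controls.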

[3] = NCI Yeast Anticancer Drug Screen. Data for the sgs1 mgt1 strain (AID 161);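 note: 0% = growth of cultures given vehicle only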; conditions: S. cerevisiae sgs1 mgt1 strain, at 50.0 µM, active compounds read high
How it was run: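 Genetically altered yeast, compound exposure, growth inhibition relative to vehicle.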

[4] = NCI Yeast Anticancer Drug Screen. Data for the cln2 rad14 strain (AID 165);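 note: 0% = growth equal to vehicle treated cultures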; conditions: S. cerevisiae cln2 rad14 strain, at 50.0 µM, active compounds read high
How it was run: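 The screen exposed genetically defined yeast (cln2 rad14) to test compounds and scored growth inhibition relative to vehicle-treated controls.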

[5] = NCI Yeast Anticancer Drug Screen. Data for the bub3 strain (AID 167); conditions: S. cerevisiae bub3 mutant strain, at 50.0 µM, active compounds read high
How it was run: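 Inhibition values come from growth of compound-treated mutant yeast normalised to vehicle-treated controls.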

[6] = NCI Yeast Anticancer Drug Screen. Data for the mlh1 rad18 strain (AID 175); conditions: S. cerevisiae mlh1 rad18 strain growth inhibition; at 50.0 µM; active compounds read high
How it was run: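 Compound-treated yeast growth, normalised to vehicle controls. Strain bears defined DNA repair mutations.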

Measured: growth inhibition

C=C(C)C12CC3CC/C(=N/O)C(C1)C3(N1CCOCC1)C/C2=N/O (stereo not given)
inactive: [1] -21.6% | [2] -18.9% | [3] -16.2% | [4] -12.3% | [5] -7.15% | [6] -25.9%

O=C(Nc1ccc([N+](=O)[O-])c2c1C(=O)c1ccccc1C2=O)c1ccccc1
inactive: [1] -7.7% | [2] -12.1% | [3] -5.95% | [4] -43.4% | [5] 10.1% | [6] -2.9%

O=C1CC(c2ccccc2)OC(c2ccccc2Cl)C1 (stereo not given)
inactive: [1] -1.25% | [2] -8.35% | [3] -39.5% | [4] -20.7% | [5] -5.85% | [6] 9.1%

CC(C)NCC1CCCO1 (stereo not given)
inactive: [1] -6.65% | [2] -23.2% | [3] -16.4% | [4] 4.9% | [5] -5.7% | [6] -7.85%

O=C(O)C1C(C(=O)O)C1c1ncnc2nc[nH]c12 (stereo not given)
inactive: [1] -0.95% | [2] -13.7% | [3] -4.95% | [4] -26.8% | [5] -17.8% | [6] 7.4%

O=CNc1ccc(S(=O)(=O)c2ccc(NC=O)cc2)cc1
inactive: [1] 4.05% | [2] -35.7% | [3] 4.75% | [4] 26.6% | [5] 9.9% | [6] -18.1%

CC(C)CC(N)C(=O)NC(Cc1c[nH]c2ccccc12)C(N)=O (stereo not given)
inactive: [1] -8.85% | [2] 3.35% | [3] 18.1% | [4] -2.4% | [5] 22.4% | [6] 10.5%

CN(C)C(=O)NO
inactive: [1] -32% | [2] -26.1% | [3] -11.8% | [4] -19.8% | [5] -3.3% | [6] -28.4%

CCOC(=O)c1nc(SC)sc1NC(=O)c1ccc([N+](=O)[O-])cc1
inactive: [1] -11% | [2] -24.8% | [3] -30.8% | [4] 27.1% | [5] -14.7% | [6] -21.6%

CC(=O)OCCNc1ccccc1
inactive: [1] -5.05% | [2] 0.2% | [3] 10.2% | [4] -5% | [5] -2.75% | [6] 20.3%

CSc1nc2nc[nH]c2c(=O)[nH]1
inactive: [1] 3.45% | [2] 0.3% | [3] -16.2% | [4] -14.2% | [5] -1.85% | [6] -3.65%

COC(=O)C(C#N)(CCc1ccc([N+](=O)[O-])cc1)CCc1ccc([N+](=O)[O-])cc1
inactive: [1] 14.8% | [2] -4.25% | [3] 3% | [4] -6.7% | [5] 5.6% | [6] 25.9%

O=C1C2C(C(=O)N1c1ccccc1)C1([N+](=O)[O-])C=C3c4ccccc4N(C(=O)c4ccccc4)C32C2C(=O)N(c3ccccc3)C(=O)C21 (stereo not given)
inactive: [1] -24.9% | [2] 12.8% | [3] -15.4% | [4] 36.3% | [5] -6.35% | [6] -4.9%

C1=Cc2ccccc2/C1=C\C=C\c1ccccc1
inactive: [1] 19.1% | [2] 8.75% | [3] -2.35% | [4] -11.4% | [5] 2.8% | [6] 18.1%

CC1c2ccccc2-c2ccccc2N1C(=O)c1cccc(C(=O)N2c3ccccc3-c3ccccc3C2C)n1 (stereo not given)
inactive: [1] 26.3% | [2] 11.6% | [3] -6.75% | [4] -1.9% | [5] -2.1% | [6] 18.1%

Cc1cccn2c(C)nnc12
inactive: [1] 3.4% | [2] 25.7% | [3] -1.35% | [4] 17.6% | [5] 28.1% | [6] 12.7%

NC(=O)C(=CNc1nc(-c2ccc(Cl)c(Cl)c2)cs1)C(N)=O
inactive: [1] -53.9% | [2] -45.1% | [3] -29.4% | [4] -17.2% | [5] -6.5% | [6] -8.25%

CCC(C#N)(C(=O)OC)/C(C)=C/C(C)C (stereo not given)
inactive: [1] 7.95% | [2] -13.2% | [3] -3.45% | [4] -7.25% | [5] -26.9% | [6] -25.1%

COC(=O)N1CCc2c(nc(N(C)CCO)[nH]c2=O)C1
inactive: [1] -0.55% | [2] -20.5% | [3] -47.2% | [4] -3.8% | [5] -30.1% | [6] -30.6%

O=[N+]([O-])c1ccc(-c2nnn(Cc3ccco3)c2N2CCCCC2)cc1
active: [2] 70.7% | [3] 91.2% | [4] 84.2% | [5] 95.7% | [6] 81.3%
inactive: [1] 69.6%

CC(C)(C)c1cc[n+](C[n+]2ccc(C(C)(C)C)cc2)cc1
inactive: [1] 4.8% | [2] -12.2% | [3] -0.45% | [4] -13.4% | [5] -22.9% | [6] -5%

COC1CC(OC2C(C)OC(OC3C(C)OC(OC4C(C)OC(O[C@H]5CC[C@@]6(C)C(=CC[C@]7(O)[C@@H]6C[C@@H](OC(=O)/C=C/c6ccccc6)[C@@]6(C)[C@]7(O)CC[C@@]6(O)C(C)=O)C5)CC4OC)CC3OC)CC2OC)OC(C)C1O (stereo not given in full)
inactive: [1] 31% | [2] 19.2% | [3] 5.35% | [4] 25.9% | [5] 7.15% | [6] -27.6%

O=C(Nc1ccc2ccccc2c1)C1CC1
inactive: [1] 0.2% | [2] -13.3% | [3] -9.15% | [4] -68.8% | [5] -33.1% | [6] -6.65%

CCNC(=O)NCN1CCOCC1
inactive: [1] 26.2% | [2] -0.5% | [3] 16.9% | [4] 9.45% | [5] 0.4% | [6] 9%

Cn1c(=O)c(CC(O)C(Cl)(Cl)Cl)nc2ccccc21 (stereo not given)
inactive: [1] 20.6% | [2] 23.6% | [3] 3.4% | [4] 3.75% | [5] 18.9% | [6] 31.7%

CC(=O)Oc1nc2ccccc2n1C(C)=O
inactive: [1] 15.3% | [2] 20.9% | [3] 20.6% | [4] -5.1% | [5] 39.5% | [6] 5.55%

CCOC(=O)C(CN)c1ccccc1 (stereo not given)
inactive: [1] -9.15% | [2] -9.5% | [3] 8.1% | [4] -32.9% | [5] -1.25% | [6] 3.6%

C/C=C(\C)c1cc(O)c(C)c2c1Oc1cc(O)c(Cl)c(C)c1C(=O)O2
active: [1] 92.5% | [2] 94.8% | [3] 93.9% | [4] 92.3% | [5] 93.5% | [6] 92.5%

CCOC(=O)C(=O)Nc1ccccc1OCC
inactive: [1] 3.3% | [2] 11.2% | [3] -11.2% | [4] -27.7% | [5] 0.9% | [6] 4.2%

CCN(CC)c1ccc(/C=C2\SC(=S)NC2=O)cc1
inactive: [1] 2.95% | [2] 4.65% | [3] 27.6% | [4] 9.95% | [5] 9.35% | [6] 7.75%

N#CC(c1cnc2ccccc2n1)c1cccc2ccccc12 (stereo not given)
inactive: [1] -0.3% | [2] 5.9% | [3] 1% | [4] -5.75% | [5] -5.3% | [6] 13%

C=CCOC(=O)c1cccc(C(=O)OCC=C)c1
inactive: [1] 12.6% | [2] 23.4% | [3] 40.2% | [4] 19.1% | [5] 34.5% | [6] 33.8%

CCN(CC)c1nc(N(CC)CC)nc(N(CC)CC)n1
inactive: [1] -1% | [2] 14.8% | [3] 2.75% | [4] -30.6% | [5] 13.8% | [6] 0.2%

CC1(C)CC(C)(C)CC(O)(C2(O)CC(C)(C)CC(C)(C)C2)C1
inactive: [1] -0.95% | [2] 0.35% | [3] -2.7% | [4] -3% | [5] -5.4% | [6] 9.2%

O=C(c1ccccc1)C1(c2ccccc2)CCCCC1
inactive: [1] 19.6% | [2] 15.6% | [3] 20.1% | [4] -10.6% | [5] 0.45% | [6] 32.6%

O=CC1=CCC2c3[nH]c4ccccc4c3CCN2C1 (stereo not given)
inactive: [1] 24.9% | [2] 20.5% | [3] 25.7% | [4] 27.2% | [5] 28.2% | [6] 19.8%

Cc1cc(N)c(C)c2ccncc12
inactive: [1] -11.4% | [2] 0% | [3] -11.5% | [4] -15.2% | [5] 24.2% | [6] 2.75%

O=C(Nc1nc(=S)[nH][nH]1)C(=O)C(c1cnc2ccc([N+](=O)[O-])cc2n1)[N+](=O)[O-] (stereo not given)
inactive: [1] -4.5% | [2] -26% | [3] -14.3% | [4] 7.9% | [5] -0.6% | [6] 3.2%

Cc1ccc(CN2CCOCC2)c(O)c1
inactive: [1] 18.9% | [2] 9.15% | [3] -0.65% | [4] -0.1% | [5] -7.45% | [6] -11.4%

COC1OC(=O)c2cccc3cccc1c23 (stereo not given)
inactive: [1] -9.3% | [2] -14.8% | [3] -8.2% | [4] -7.5% | [5] -2.4% | [6] -18.7%
